Laboratory results from article PMC5540273 (PLoS ONE, 2017).

Assays:
Conditions in all cases: concentration: 1 μM, replicates: in singlicate; n = 1
FYN = test system: FYN
GAK = test system: GAK
GCN2(Kin.Dom.2,S808G) = test system: T1, GCN2(Kin.Dom.2,S808G)
T1 construct: gene EIF2AK4

GRK1 = test system: GRK1
GRK2 = test system: T2, GRK2
T2 construct: gene ADRBK1

GRK3 = test system: T3, GRK3
T3 construct: gene ADRBK2

GRK4 = test system: GRK4
GRK7 = test system: GRK7
GSK3A = test system: GSK3A
GSK3B = test system: GSK3B
HASPIN = test system: T4, HASPIN
T4 construct: gene GSG2

HCK = test system: HCK
HIPK1 = test system: HIPK1
HIPK2 = test system: HIPK2
HIPK3 = test system: HIPK3
HIPK4 = test system: HIPK4
HPK1 = test system: HPK1
HUNK = test system: HUNK
ICK = test system: ICK
IGF1R = test system: IGF1R
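Also: KINOMEscan kinase panel screen.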

Structure (SMILES) | %Inh (FYN) [%] | %Inh (GAK) [%] | %Inh (GCN2(Kin.Dom.2,S808G)) [%] | %Inh (GRK1) [%] | %Inh (GRK2) [%] | %Inh (GRK3) [%] | %Inh (GRK4) [%] | %Inh (GRK7) [%] | %Inh (GSK3A) [%] | %Inh (GSK3B) [%] | %Inh (HASPIN) [%] | %Inh (HCK) [%] | %Inh (HIPK1) [%] | %Inh (HIPK2) [%] | %Inh (HIPK3) [%] | %Inh (HIPK4) [%] | %Inh (HPK1) [%] | %Inh (HUNK) [%] | %Inh (ICK) [%] | %Inh (IGF1R) [%]
Cc1nn2c(=O)cc(N3CCO[C@H](C)C3)nc2n1Cc1cccc(Cl)c1Cl [GSK2373693] | 7 | 8 | 0 | 11 | 0 | 17 | 3 | 0 | 0 | 69 | 3 | 22 | 10 | 30 | 78 | 0 | 25 | 0 | 15 | 10
Fc1cc(Cl)ccc1Nc1ccnc2cc(-c3ccc(CN4CCSCC4)o3)ccc12 [GW560106] | 90.5 | 84 | 0 | 0 | 0 | 32 | 3 | 0 | 22 | 0 | 28 | 95.3 | 3 | 0 | 0 | 0 | 20 | 71 | 0 | 25
N#Cc1cnc2cc(-c3cnc(CNCCN4CCOCC4)s3)ccc2c1Nc1ccc(Oc2ccccc2)cc1 [GW664114] | 93.2 | 43 | 100 | 0 | 0 | 27 | 0 | 0 | 6 | 10 | 0 | 99 | 0 | 0 | 17 | 0 | 89 | 12 | 0 | 17
Cn1cc(-c2ccc3c(c2)CCN3C(=O)Cc2cc(F)cc(F)c2F)c2c(N)ncnc21 [GSK2634140] | 0 | 17 | 40 | 11 | 0 | 0 | 0 | 0 | 0 | 1 | 32 | 0 | 0 | 0 | 15 | 0 | 57 | 12 | 0 | 21
CN(C)CCOc1ccc(-c2cc(-c3ccc(Cl)c(O)c3)c(-c3ccncc3)[nH]2)cc1.Cl.Cl [SB-684387] | 78 | 42 | 0 | 43 | 0 | 21 | 0 | 17 | 41 | 10 | 18 | 51 | 2 | 0 | 1 | 4 | 39 | 0 | 0 | 0
Fc1cc(Cl)ccc1Nc1ccnc2cc(-c3ccc(CN4CCOCC4)o3)ccc12 [GW560109] | 90.9 | 84 | 13 | 5 | 0 | 46 | 2 | 0 | 1 | 24 | 0 | 96.7 | 0 | 0 | 26 | 0 | 27 | 62 | 0 | 12
Cl.Cl.NCC(NC(=O)c1cc(-c2cccnc2)c(-c2ccnc3[nH]ccc23)s1)c1ccccc1 (stereo not shown) [GSK1323434] | 6 | 88 | 0 | 0 | 8 | 39 | 4 | 21 | 34 | 22 | 96.4 | 0 | 69 | 67 | 86 | 64 | 59 | 0 | 4 | 0
COc1cccc(NC(=O)NCCNc2ccnc(Nc3ccc(F)cc3)n2)c1 [GSK1379879] | 0 | 0 | 0 | 0 | 0 | 68 | 0 | 0 | 11 | 16 | 0 | 0 | 0 | 0 | 7 | 0 | 34 | 11 | 10 | 0
CN(C)CCNS(=O)(=O)c1ccc(-c2ccnc3[nH]ccc23)cc1 [GSK977620] | 18 | 1 | 14 | 71 | 0 | 72 | 0 | 86 | 0 | 11 | 84 | 0 | 82 | 82 | 90.5 | 43 | 42 | 0 | 5 | 2
NCCC(NC(=O)c1cc(Br)c(-c2ccnc3[nH]ccc23)s1)c1ccccc1.O=C(O)C(F)(F)F.O=C(O)C(F)(F)F (stereo not shown) [GSK1307810] | 0 | 83 | 0 | 100 | 82 | 96.4 | 72 | 89 | 0 | 20 | 97.6 | 0 | 53 | 9 | 67 | 93.3 | 69 | 0 | 0 | 0
COc1cccc(-c2nc(-c3ccccc3)[nH]c2-c2ccncc2)c1 [SB-610250] | 24 | 72 | 1 | 0 | 0 | 49 | 0 | 0 | 0 | 19 | 66 | 0 | 0 | 0 | 15 | 7 | 43 | 31 | 3 | 16
